28 compounds from PubChem BioAssay (NCATS) can be followed below.

Inconclusive results are not listed. The source made the active and inactive calls. The call rests on the fitted dose curve.

The nature of experiment [1]: Primary qHTS for Huh7 cytotoxicity: counterscreen for inhibitors of MERS-S pseudotyped particle cell entry (AID 1479147). Further: potency means the concentration at half of the fitted maximal effect. On activity change, negative = cytotoxicity: on the % scale 0 is the no-effect control and ±100 the full control effect. The conditions noted are these: outcome: dose series up to 57.1 µM unless noted. A general note: qHTS replaces the single test concentration by a dilution series.
Experiment [2] in a line: Primary qHTS for inhibitors of MERS-S pseudo-typed particle cell entry (AID 1479149). Further: nearly all actives have a fitted effect of over 60% in size. Further: potency means the concentration at half of the fitted maximal effect. On activity change, negative = inhibition: on the % scale 0 is the no-effect control and ±100 the full control effect. Conditions: outcome: dose series up to 57.1 µM unless noted.
Experiment [3] is described as follows: Primary qHTS for Vero E6 cytotoxicity: counterscreen for inhibitors of SARS-S pseudo-typed particle cell entry (AID 1479150). On activity change, negative = cytotoxicity: on the % scale 0 is the no-effect control and ±100 the full control effect. The conditions noted are these: outcome: dose series up to 57.1 µM unless noted.
Experiment [4] is described as follows: Cytotoxicity counterscreen for inhibitors of SARS-CoV-2 cell entry (AID 1645845). Further: nearly all actives have a fitted effect of over 50% in size. Further: potency means the concentration at half of the fitted maximal effect. On activity change, negative = cytotoxicity: on the % scale 0 is the no-effect control and ±100 the full control effect. Conditions: outcome: dose series up to 57.1 µM unless noted. Summed up:
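Expi293F/hACE2 cells seeded overnight; cpd pin-transferred in DMSO, 1 h preincubation, + media, 48 h 37 C 5% CO2; ATPLite 1step luminescence; normalized to cells and no cells.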
In general terms: A counterscreen serves to expose hits that act by an unwanted route or on another target.

The nature of experiment [5]: Primary qHTS to identify inhibitors of SARS-CoV-2 cell entry (AID 1645846). Further: nearly all actives have a fitted effect of over 45% in size. Further: potency means the concentration at half of the fitted maximal effect. Conditions: SARS-CoV-2 pseudovirus cell entry assay, luminescence; activity change, negative = inhibition: at 57.1 µM (top of the series) unless noted. Put shortly:
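Using luciferase-reporting pseudoviruses carrying Wuhan-Hu-1 spike, the screen tracks entry into stably ACE2-expressing cells over 48 hr. Activity is expressed relative to spike particles versus particles lacking any fusion protein.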

With `CN(C)CCC(O)(c1ccccc1)c1ccccc1Cl` (centres undefined), the Potency entry in experiment [1], in experiment [2], in experiment [3] and in experiment [4] was “inactive” throughout.

Consider `CNCc1cc(-c2ccccc2F)n(S(=O)(=O)c2cccnc2)c1`, for which the Potency result in experiment [1], in experiment [2], in experiment [3] and in experiment [4] was “inactive” each time.

Regarding `NCCC[C@H](NC(=O)[C@@H]1CCCN1C(=O)[C@@H]1CSSC[C@H](N)C(=O)N[C@@H](Cc2ccc(O)cc2)C(=O)N[C@@H](Cc2ccccc2)C(=O)N[C@@H](CCC(N)=O)C(=O)N[C@@H](CC(N)=O)C(=O)N1)C(=O)NCC(N)=O`, the Potency result in experiment [1], in experiment [2], in experiment [3] and in experiment [4] was “inactive” throughout.

Take `O=C(O)C(O)C(O)C(=O)O` (centres undefined): the Potency entry in experiment [1], in experiment [2], in experiment [3] and in experiment [4] was “inactive” in each case.

With `O=C(O)C(O)[C@H](O)[C@H](O)[C@H](O)[C@H](O)CO` (some centres undefined), the Potency entry in experiment [1], in experiment [2], in experiment [3] and in experiment [4] was “inactive” each time.

`C#C[C@]1(OC(C)=O)CC[C@H]2[C@@H]3CCC4=CC(=O)CC[C@@H]4[C@H]3CC[C@@]21C`: the Potency result in experiment [1], in experiment [2], in experiment [3] and in experiment [4] was “inactive” in each case.

Turning to `COc1ccc(-c2c(Cl)ncn2-c2ccc(S(N)(=O)=O)cc2)cc1F`, the Potency entry in experiment [1], in experiment [2], in experiment [3] and in experiment [4] was “inactive” throughout.

`COc1ccc2c(=O)c(C)c(-c3ccccc3)oc2c1CN(C)C`: the Potency entry in experiment [1], in experiment [2], in experiment [3] and in experiment [4] was “inactive” throughout.

Consider `CO/N=C(\C(=O)N[C@@H]1C(=O)N2C(C(=O)OCOC(=O)C(C)(C)C)=C(/C=C\c3scnc3C)CS[C@H]12)c1csc(N)n1`, for which the Potency result in experiment [1], in experiment [2], in experiment [3] and in experiment [4] was “inactive” each time.

On to `CCC(C)C(C(=O)OCC[N+](C)(CC)CC)c1ccccc1` (centres undefined), for which the Potency result in experiment [1], in experiment [2], in experiment [3] and in experiment [4] was “inactive” in each case.

For the compound `CCCCC[C@@H](O)CC[C@H]1[C@@H]2Cc3cccc(OCC(=O)O)c3C[C@@H]2C[C@@H]1O`, the Potency entry in experiment [1], in experiment [2], in experiment [3] and in experiment [4] was “inactive” in each case. In experiment [5], the activity change, negative = inhibition is -4.98%.

For `N=c1ccn2c(n1)O[C@@H]1[C@@H](O)[C@H](CO)O[C@@H]12`, the Potency result in experiment [1], in experiment [3] and in experiment [4] was “inactive” each time. Also, the Potency in experiment [2] was 8.91 µM (active); in experiment [5] it was 2.51 µM (active).

Turning to `C=C1c2c(Cl)ccc(O)c2C(O)=C2C(=O)[C@@]3(O)C(O)=C(C(N)=O)C(=O)[C@@H](N(C)C)[C@@H]3[C@@H](O)[C@H]12`, the Potency result in experiment [1], in experiment [3] and in experiment [4] was “inactive” in each case. Further, in experiment [2], the Potency is 20 µM (active).

Turning to `CC(C)(C)NC(=O)N[C@H](C(=O)N1C[C@H]2[C@@H]([C@H]1C(=O)NC(CC1CCC1)C(=O)C(N)=O)C2(C)C)C(C)(C)C` (some centres undefined), the Potency entry in experiment [1], in experiment [2], in experiment [3] and in experiment [4] was “inactive” throughout.

For the compound `CCOc1ccc(N=C(C)Nc2ccc(OCC)cc2)cc1`, the Potency entry in experiment [1], in experiment [2], in experiment [3] and in experiment [4] was “inactive” in each case.

Take `COc1cc(C[C@@H]2NCCc3cc(O)c(O)cc32)cc(OC)c1OC`: the Potency entry in experiment [1], in experiment [2], in experiment [3] and in experiment [4] was “inactive” each time. Also, the activity change, negative = inhibition in experiment [5] was -18.7%.

For the compound `CCCC(=O)Nc1c(I)cc(I)c(CC(CC)C(=O)O)c1I` (centres undefined), the Potency entry in experiment [1], in experiment [2], in experiment [3] and in experiment [4] was “inactive” each time. Moreover, the activity change, negative = inhibition in experiment [5] was -27.1%.

As for `CC(C)(S)[C@H](N)C(=O)O`, the outcome in experiment [1] was “inactive [at 5.34 µM]”; in experiment [2], “inactive [at 5.34 µM]”; in experiment [4], “inactive [at 5.25 µM]”. Moreover, the activity change, negative = cytotoxicity in experiment [3] is 0.739% [at 5.34 µM] (inactive). In experiment [5], the activity change, negative = inhibition was -28.5% [at 5.25 µM].

As to `CON=C1C[C@]2(C[C@@H]3C[C@@H](C/C=C(\C)C[C@@H](C)/C=C/C=C4\CO[C@@H]5[C@H](O)C(C)=C[C@@H](C(=O)O3)[C@]45O)O2)O[C@H](/C(C)=C/C(C)C)[C@H]1C`, the Potency entry in experiment [1], in experiment [2], in experiment [3] and in experiment [4] was “inactive” in each case.

As for `CCCCN(CCCC)C(=S)[S-].CCCCN(CCCC)C(=S)[S-].[Zn+2]`, the Potency entry in experiment [1], in experiment [2], in experiment [3] and in experiment [4] was “inactive” throughout.

With `CC(=O)OCC1=C(C(=O)O)N2C(=O)[C@@H](NC(=O)[C@H](N)c3ccccc3)[C@H]2SC1`, the Potency result in experiment [1], in experiment [2], in experiment [3] and in experiment [4] was “inactive” in each case. Besides, the activity change, negative = inhibition in experiment [5] is -7.18%.

For the compound `CC1(C)S[C@@H]2[C@H](NC(=O)[C@H](NC(=O)N3CCN(S(C)(=O)=O)C3=O)c3ccccc3)C(=O)N2[C@H]1C(=O)O`, the Potency result in experiment [1], in experiment [2], in experiment [3] and in experiment [4] was “inactive” each time. Also, the activity change, negative = inhibition in experiment [5] was -10%.

In the case of `CN1N=C2CCN(C(=O)[C@H](COCc3ccccc3)NC(=O)C(C)(C)N)C[C@]2(Cc2ccccc2)C1=O`, the Potency result in experiment [1], in experiment [2], in experiment [3] and in experiment [4] was “inactive” in each case.

As to `CCN(CC)C(=O)[C@]1(c2ccccc2)C[C@H]1CN`, the Potency entry in experiment [1], in experiment [2], in experiment [3] and in experiment [4] was “inactive” throughout.

In the case of `NC(=O)C1(N2CCCCC2)CCN(CCCN2c3ccccc3CCc3ccccc32)CC1`, the figures for the Potency in experiment [1], in experiment [2] and in experiment [4] were 28.2 µM (active), 8.91 µM (active) and 31.6 µM (active), respectively. Further, the Potency result in experiment [3] is “inactive”.

`O=C(O)C[C@@H]1CC[C@H](NC(=O)Cc2cccs2)B(O)O1`: the Potency entry in experiment [1], in experiment [2], in experiment [3] and in experiment [4] was “inactive” in each case.

Turning to `NC(N)=NCC1COC2(CCCCC2)O1` (centres undefined), the Potency entry in experiment [1], in experiment [2], in experiment [3] and in experiment [4] was “inactive” throughout.

For `OC(c1ccccc1)(c1ccccc1)C12CC[N+](CCOCc3ccccc3)(CC1)CC2`, the Potency entry in experiment [1], in experiment [2], in experiment [3] and in experiment [4] was “inactive” throughout.
